About 8,800 targets were measured; listed, in parts, are those with a hit and a random draw of the rest. About 0.5% of all pairs of compound and target were hits. Values without a mark were called inactive.
Experiments:
Assay in all cases: log2 fold change, soluble protein after heating vs DMSO (PISA); higher = thermal stabilisation; K562 lysate, 10 uM; active = over 0.2 and 3.5 SD of the protein, either way, in both replicates (recomputed)
nilotinib = compound: Cc1cn(-c2cc(NC(=O)c3ccc(C)c(Nc4nccc(-c5cccnc5)n4)c3)cc(C(F)(F)F)c2)cn1 [nilotinib]
Outline: (§1)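 A 30 min treatment with 10 μM compound was applied to crude K562 extract at 1 mg/mL protein in PBS pH 7.4 with 1 mM MgCl2. Heating for 3 min spanned 48°C-58°C, after which aliquots were pooled, adjusted to 0.5% NP-40 at 4°C and spun at 21,000xg for 90 min. TMTpro 16plex LC-MS/MS of the supernatant, with channel sums equalised, gave values recorded as log-two fold change in thermal stability against solvent controls, from duplicates.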

[1] = compound: Cc1nc(Nc2n[nH]c3c2CN(C(=O)N[C@H](CN(C)C)c2ccccc2)C3(C)C)c2sccc2n1
Outline: as §1

dasatinib = compound: Cc1nc(Nc2ncc(C(=O)Nc3c(C)cccc3Cl)s2)cc(N2CCN(CCO)CC2)n1 [dasatinib]
Outline: as §1

[2] = compound: Cc1ncc(-c2ccnc(Nc3ccc(S(C)(=O)=O)cc3)n2)n1C(C)C
Outline: as §1

[3] = compound: Cn1cc(-c2ccc3c(c2)CCN3C(=O)Cc2cccc(C(F)(F)F)c2)c2c(N)ncnc21
Outline: as §1

quisinostat = compound: Cn1cc(CNCC2CCN(c3ncc(C(=O)NO)cn3)CC2)c2ccccc21 [quisinostat]
Outline: as §1

tipifarnib = compound: Cn1cncc1[C@@](N)(c1ccc(Cl)cc1)c1ccc2c(c1)c(-c1cccc(Cl)c1)cc(=O)n2C [tipifarnib]
Outline: as §1

[4] = compound: NC(=O)Nc1cc(-c2cccc(F)c2)sc1C(=O)N[C@H]1CCCNC1
Outline: as §1

[5] = compound: NC(=O)c1cnc(N[C@@H]2CCCC[C@@H]2N)nc1Nc1cccc(-n2nccn2)c1
Outline: as §1

[6] = compound: NC1(c2ccc(-c3nc4ccn5c(=O)[nH]nc5c4cc3-c3ccccc3)cc2)CCC1
Outline: as §1

UniProt Q0ZGT2, sequence (Q0ZGT2 whole entry, looked up): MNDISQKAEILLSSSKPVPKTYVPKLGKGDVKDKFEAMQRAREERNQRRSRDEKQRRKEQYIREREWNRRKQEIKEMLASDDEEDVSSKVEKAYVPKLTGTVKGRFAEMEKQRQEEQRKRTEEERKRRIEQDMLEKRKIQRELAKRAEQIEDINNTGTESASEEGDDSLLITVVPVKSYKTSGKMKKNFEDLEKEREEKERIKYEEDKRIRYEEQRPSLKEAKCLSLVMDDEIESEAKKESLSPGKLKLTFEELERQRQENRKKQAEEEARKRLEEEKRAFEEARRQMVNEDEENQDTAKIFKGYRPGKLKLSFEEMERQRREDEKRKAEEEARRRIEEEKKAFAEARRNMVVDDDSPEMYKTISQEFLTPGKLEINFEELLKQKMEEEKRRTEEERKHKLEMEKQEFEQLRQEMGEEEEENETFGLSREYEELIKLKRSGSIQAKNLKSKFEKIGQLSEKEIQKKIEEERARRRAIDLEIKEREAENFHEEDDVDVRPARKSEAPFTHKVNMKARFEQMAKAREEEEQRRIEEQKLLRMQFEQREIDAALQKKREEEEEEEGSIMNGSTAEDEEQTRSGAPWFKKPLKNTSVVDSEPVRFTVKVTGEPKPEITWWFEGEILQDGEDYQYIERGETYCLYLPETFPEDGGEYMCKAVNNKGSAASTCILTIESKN
UniProt P18440, sequence (P18440 whole entry, looked up): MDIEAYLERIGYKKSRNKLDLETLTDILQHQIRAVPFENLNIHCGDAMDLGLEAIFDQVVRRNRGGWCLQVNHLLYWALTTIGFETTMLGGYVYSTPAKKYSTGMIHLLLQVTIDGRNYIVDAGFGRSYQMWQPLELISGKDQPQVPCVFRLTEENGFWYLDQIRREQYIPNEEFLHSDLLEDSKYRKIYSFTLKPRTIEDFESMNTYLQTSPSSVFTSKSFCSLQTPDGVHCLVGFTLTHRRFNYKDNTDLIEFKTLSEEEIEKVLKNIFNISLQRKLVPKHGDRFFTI
UniProt P13533, sequence (P13533 whole entry, looked up): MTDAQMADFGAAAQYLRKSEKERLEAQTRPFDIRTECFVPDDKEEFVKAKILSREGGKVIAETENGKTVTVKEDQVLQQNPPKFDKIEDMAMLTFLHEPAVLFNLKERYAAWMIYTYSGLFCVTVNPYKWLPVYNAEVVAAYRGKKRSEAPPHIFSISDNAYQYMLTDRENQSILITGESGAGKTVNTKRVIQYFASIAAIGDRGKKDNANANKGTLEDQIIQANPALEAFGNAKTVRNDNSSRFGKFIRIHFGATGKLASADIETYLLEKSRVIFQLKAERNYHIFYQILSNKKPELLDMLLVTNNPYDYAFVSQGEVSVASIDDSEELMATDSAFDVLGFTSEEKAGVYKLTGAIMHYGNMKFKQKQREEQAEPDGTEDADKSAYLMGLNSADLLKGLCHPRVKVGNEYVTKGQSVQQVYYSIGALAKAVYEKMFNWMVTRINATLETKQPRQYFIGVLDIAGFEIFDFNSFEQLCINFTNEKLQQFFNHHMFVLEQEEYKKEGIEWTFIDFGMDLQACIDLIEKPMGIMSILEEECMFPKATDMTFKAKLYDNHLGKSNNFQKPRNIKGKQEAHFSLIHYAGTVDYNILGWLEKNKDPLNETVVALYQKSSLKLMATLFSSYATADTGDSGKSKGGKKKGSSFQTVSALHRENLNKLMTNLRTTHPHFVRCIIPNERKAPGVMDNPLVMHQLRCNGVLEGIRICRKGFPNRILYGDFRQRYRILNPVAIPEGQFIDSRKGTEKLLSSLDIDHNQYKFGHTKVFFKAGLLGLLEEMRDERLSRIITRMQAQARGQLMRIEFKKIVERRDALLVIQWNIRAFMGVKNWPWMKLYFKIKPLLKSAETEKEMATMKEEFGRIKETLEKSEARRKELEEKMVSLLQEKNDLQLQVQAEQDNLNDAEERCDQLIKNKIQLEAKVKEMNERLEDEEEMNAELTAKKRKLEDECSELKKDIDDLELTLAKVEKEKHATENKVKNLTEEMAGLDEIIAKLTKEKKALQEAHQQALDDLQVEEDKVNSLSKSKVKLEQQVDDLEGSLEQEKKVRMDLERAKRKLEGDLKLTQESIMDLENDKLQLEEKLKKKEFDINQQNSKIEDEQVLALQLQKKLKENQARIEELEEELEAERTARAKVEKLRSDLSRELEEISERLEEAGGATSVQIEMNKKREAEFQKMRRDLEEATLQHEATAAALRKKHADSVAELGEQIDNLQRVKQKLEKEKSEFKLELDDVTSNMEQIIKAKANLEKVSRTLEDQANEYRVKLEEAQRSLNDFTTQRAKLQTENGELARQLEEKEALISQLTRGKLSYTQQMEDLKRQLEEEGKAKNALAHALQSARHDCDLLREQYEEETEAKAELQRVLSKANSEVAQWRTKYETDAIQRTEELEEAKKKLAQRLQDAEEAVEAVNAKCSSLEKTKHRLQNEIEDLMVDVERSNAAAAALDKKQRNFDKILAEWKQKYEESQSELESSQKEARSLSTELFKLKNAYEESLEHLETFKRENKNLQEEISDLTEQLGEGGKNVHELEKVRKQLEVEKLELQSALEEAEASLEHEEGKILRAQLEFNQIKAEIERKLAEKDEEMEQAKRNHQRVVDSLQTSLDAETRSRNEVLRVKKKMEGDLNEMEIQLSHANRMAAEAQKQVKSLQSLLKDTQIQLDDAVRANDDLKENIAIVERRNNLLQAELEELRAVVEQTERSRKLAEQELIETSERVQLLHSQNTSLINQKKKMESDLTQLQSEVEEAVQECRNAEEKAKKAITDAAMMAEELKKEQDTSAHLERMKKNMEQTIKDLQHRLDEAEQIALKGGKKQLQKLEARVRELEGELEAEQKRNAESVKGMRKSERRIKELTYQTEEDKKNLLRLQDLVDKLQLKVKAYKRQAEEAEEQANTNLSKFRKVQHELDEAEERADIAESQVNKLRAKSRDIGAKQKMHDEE
UniProt P49757, sequence (P49757 whole entry, looked up): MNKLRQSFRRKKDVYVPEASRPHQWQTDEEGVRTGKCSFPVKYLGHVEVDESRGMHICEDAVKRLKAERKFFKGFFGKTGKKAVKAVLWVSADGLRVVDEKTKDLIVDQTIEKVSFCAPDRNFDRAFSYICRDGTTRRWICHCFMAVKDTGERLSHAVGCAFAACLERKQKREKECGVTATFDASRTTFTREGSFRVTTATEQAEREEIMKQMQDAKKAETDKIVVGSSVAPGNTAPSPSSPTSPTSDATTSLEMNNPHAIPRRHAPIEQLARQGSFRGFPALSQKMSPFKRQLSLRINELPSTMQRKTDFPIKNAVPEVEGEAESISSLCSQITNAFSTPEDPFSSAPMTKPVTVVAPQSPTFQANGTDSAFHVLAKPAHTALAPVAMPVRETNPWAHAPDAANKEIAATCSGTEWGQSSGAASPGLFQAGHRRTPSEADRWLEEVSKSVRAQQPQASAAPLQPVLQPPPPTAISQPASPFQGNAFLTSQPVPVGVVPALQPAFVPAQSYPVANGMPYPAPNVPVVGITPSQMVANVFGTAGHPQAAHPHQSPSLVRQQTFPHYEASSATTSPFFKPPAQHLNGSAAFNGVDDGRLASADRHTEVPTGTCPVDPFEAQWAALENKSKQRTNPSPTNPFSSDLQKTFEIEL
UniProt Q01968, sequence (Q01968 whole entry, looked up): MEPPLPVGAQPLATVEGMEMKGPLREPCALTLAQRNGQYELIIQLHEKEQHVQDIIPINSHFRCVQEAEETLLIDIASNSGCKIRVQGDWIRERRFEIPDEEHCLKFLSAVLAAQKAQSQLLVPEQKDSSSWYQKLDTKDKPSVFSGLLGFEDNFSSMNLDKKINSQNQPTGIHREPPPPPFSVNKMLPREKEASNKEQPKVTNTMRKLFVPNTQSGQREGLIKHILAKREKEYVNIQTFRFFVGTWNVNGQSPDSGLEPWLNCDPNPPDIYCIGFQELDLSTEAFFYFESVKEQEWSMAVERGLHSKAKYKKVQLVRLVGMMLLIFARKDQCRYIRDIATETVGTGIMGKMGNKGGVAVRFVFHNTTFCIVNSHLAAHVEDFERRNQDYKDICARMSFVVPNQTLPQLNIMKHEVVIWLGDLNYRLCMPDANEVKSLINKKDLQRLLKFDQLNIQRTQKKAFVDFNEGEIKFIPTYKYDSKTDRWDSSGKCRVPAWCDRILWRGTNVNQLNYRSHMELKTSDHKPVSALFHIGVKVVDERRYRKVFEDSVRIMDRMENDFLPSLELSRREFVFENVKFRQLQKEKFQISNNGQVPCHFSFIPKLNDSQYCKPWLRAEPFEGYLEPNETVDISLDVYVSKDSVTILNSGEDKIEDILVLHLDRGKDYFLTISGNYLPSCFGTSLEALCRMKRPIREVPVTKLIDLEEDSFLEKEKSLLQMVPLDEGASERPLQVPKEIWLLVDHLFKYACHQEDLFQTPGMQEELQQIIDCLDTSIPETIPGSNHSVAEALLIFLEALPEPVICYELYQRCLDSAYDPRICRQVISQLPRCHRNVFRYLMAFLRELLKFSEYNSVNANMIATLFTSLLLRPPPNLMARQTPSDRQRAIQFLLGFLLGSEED
UniProt P47900, sequence (P47900 whole entry, looked up): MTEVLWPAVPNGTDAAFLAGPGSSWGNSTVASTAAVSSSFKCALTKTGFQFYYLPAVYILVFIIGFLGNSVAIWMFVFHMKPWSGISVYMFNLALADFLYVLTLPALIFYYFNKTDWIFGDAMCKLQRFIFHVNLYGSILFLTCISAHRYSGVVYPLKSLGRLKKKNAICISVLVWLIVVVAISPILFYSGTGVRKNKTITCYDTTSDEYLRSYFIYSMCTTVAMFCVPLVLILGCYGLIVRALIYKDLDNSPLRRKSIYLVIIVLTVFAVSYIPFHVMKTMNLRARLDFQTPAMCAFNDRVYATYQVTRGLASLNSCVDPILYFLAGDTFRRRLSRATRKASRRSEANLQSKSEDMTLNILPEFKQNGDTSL
UniProt O60829, sequence (O60829 whole entry, looked up): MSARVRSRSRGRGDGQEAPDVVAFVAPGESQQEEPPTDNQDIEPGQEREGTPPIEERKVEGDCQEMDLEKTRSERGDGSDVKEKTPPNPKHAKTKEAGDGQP

Row | Target | log2 fold change (nilotinib) | log2 fold change [1] | log2 fold change (dasatinib) | log2 fold change [2] | log2 fold change [3] | log2 fold change (quisinostat) | log2 fold change (tipifarnib) | log2 fold change [4] | log2 fold change [5] | log2 fold change [6]
1 | ORC5 (UniProt O43913) | -0.043 | -0.004 | -0.047 | 0.019 | 0.098 | -0.107 | -0.004 | 0.098 | 0.047 | -0.073
2 | NPLOC4 (UniProt I3L3I1) |  |  | 0.057 |  | -0.116 | -0.986 (active) |  | 0.196 |  | 
3 | OSBP2 (UniProt Q969R2) | -0.053 | -0.038 | -0.089 | -0.025 | -0.002 | -0.184 | -0.053 | 0.052 | 0.075 | 0.026
4 | N4BP2 (UniProt Q86UW6) | 0.026 | 0.036 | -0.024 | -0.043 | 0.061 | -0.001 | -0.061 | 0.037 | -0.018 | -0.048
5 | MYBL2 (UniProt P10244) |  |  | -0.055 |  | -0.012 | -0.071 |  | -0.021 |  | -0.015
6 | MYLK (UniProt Q15746) | 0.138 | -0.197 |  | -0.108 |  | 0.048 | -0.035 | -0.175 | 0.079 | 
7 | NUMB isoform 2 (UniProt P49757) | -0.293 | -0.07 | 0.227 | 0.225 | -0.127 |  | -0.068 |  |  | 
8 | PAGE4 (UniProt O60829) |  |  | -0.086 |  | -0.035 | -0.097 |  | 0.036 | 0.04 | 0.004
9 | NAT1 (UniProt P18440) | -0.005 | -0.017 | -0.058 | -0.04 | 0.097 | -0.1 | -0.006 | 0.017 | -0.018 | -0.037
10 | NAA16 (UniProt Q6N069) | 0.068 | -0.139 | -0.042 | 0.039 | 0.071 |  | -0.015 |  | 0.08 | 
11 | NCKAP1L (UniProt P55160) | 0.001 | -0.017 | -0.034 | 0.072 | 0.005 | -0.034 | 0.032 | 0.055 | 0.017 | 0.023
12 | NEXN (UniProt Q0ZGT2) | -0.022 | -0.011 | 0.043 | -0.051 | 0.027 |  | -0.043 |  | -0.149 | -0.002
13 | NUDT5 (UniProt C9JYY9) | -0.049 | 0.02 |  | 0.228 |  |  | -0.068 |  |  | -0.119
14 | NUB1 isoform 2 (UniProt Q9Y5A7) |  |  |  |  |  | 0.205 |  | -0.019 |  | 
15 | NFAT5 isoform 4 (UniProt O94916) |  |  |  |  |  | 0.014 |  | 0.012 |  | 
16 | ORC3 (UniProt Q9UBD5) | 0.038 | -0.062 |  | 0.059 |  |  | -0.084 |  | -0.053 | 
17 | PAPOLG (UniProt Q9BWT3) | 0.025 | -0.025 | -0.023 | 0.031 | 0.079 | -0.056 | 0.079 | -0.054 |  | 0.445
18 | MSH2 (UniProt P43246) | -0.005 | -0.008 | -0.038 | -0.01 | 0.01 | -0.08 | 0.004 | 0.046 | 0.016 | -0.017
19 | OARD1 (UniProt Q9Y530) | 0.015 | 0.016 | -0.031 | 0.005 | 0.071 | -0.004 | -0.014 | 0.036 | -0.009 | -0.006
20 | NUDT6 (UniProt P53370) |  |  | -0.013 |  | 0.032 | 0.021 |  | -0.03 |  | -0.058
21 | MYH6 (UniProt P13533) |  |  |  |  |  | -0.007 |  | 0.082 | 0.092 | -0.114
22 | OCRL (UniProt Q01968) | -0.095 | 0.083 | -0.044 | -0.051 | 0.053 | -0.089 | 0.048 | -0.018 | -0.012 | 0.024
23 | MUC5AC (UniProt P98088) | 0.02 | 0.048 |  | 0.128 |  |  | -0.593 (active) |  |  | 
24 | P2RY1 (UniProt P47900) |  |  | 0.012 |  | -0.027 |  |  |  | -0.182 | 0.004
25 | NSA2 (UniProt O95478) | 0.102 | -0.04 | -0.323 | -0.08 | -0.113 |  | -0.004 |  | 0.076 | -0.15
